Test results reported in PubChem BioAssay (NCATS).
Values joined by “and” are separate entries in the source; they are usually repeats but may differ in a detail not shown here. Identical values can stand only once. Results filed as inconclusive are left out. Values without a mark were called inactive. Calls come from the whole dose curve; as a rule, active = well fitted curve in the direction sought with a large enough effect; inconclusive = small, poorly fitted or top-dose-only effect, or another doubt; inactive = no such curve, though single readings can be large or run the other way.

Assay: qHTS Assay for Identifying Gametocytocidal Compounds (AID 743244);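 note: actives lower the fluorescent signal which means gametocytes are killed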
Details: P. falciparum 3D7 stage III-V gametocytes, alamarBlue, 72 h; max response: active compounds read low
In short: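 Using 20,000 stage III–V 3D7 gametocytes per well, compounds were incubated 72 h under 37 °C/5% CO2. Viability was then assessed by 24 h alamarBlue reduction, measured fluorometrically at 525/598 nm.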
% is set by controls: 0 for no effect and ±100 for the full control effect.

Structure (SMILES) | max response
O=C(O)c1ccc(-n2nc(-c3ccccc3O)nc2-c2ccccc2O)cc1 | -16.4%
Cn1c(=O)c2c(ncn2CC(O)CO)n(C)c1=O (stereo not given) | -1.9%
CCN[C@H]1C[C@H](C)S(=O)(=O)c2sc(S(N)(=O)=O)cc21 | 4.01%
CCCOc1ccc(C(=O)OCCN(CC)CC)cc1N | 14.8%
O=c1oc2c(O)c(O)cc3c(=O)oc4c(O)c(O)cc1c4c23 | 10.2%
Cn1nnc2c(C(N)=O)ncn2c1=O | -7.58%
COc1cnc(NS(=O)(=O)c2ccc(N)cc2)nc1 | 7.05%
CCc1c2c(nc3ccc(OC(=O)N4CCC(N5CCCCC5)CC4)cc13)-c1cc3c(c(=O)n1C2)COC(=O)[C@]3(O)CC | 2.43%
O=C(O)CSCC(=O)NC1CCSC1=O (stereo not given) | -6.62%
NCCCC(O)(P(=O)(O)O)P(=O)(O)O | 14.9%
Nc1nc(F)nc2c1ncn2[C@@H]1O[C@H](CO)[C@@H](O)[C@@H]1O | 0.368% and 0.376%
CN(C)CCc1c[nH]c2ccc(C[C@H]3COC(=O)N3)cc12 | -7.68%
COC(=O)Nc1nc2ccc(Sc3ccccc3)cc2[nH]1 | 2.65%
CC(C)C1CCC(C(=O)N[C@H](Cc2ccccc2)C(=O)O)CC1 (stereo not given in full) | 6.84%
CCC(=O)O[C@]1(C(=O)CCl)[C@@H](C)C[C@H]2[C@@H]3CCC4=CC(=O)C=C[C@]4(C)[C@@]3(F)[C@@H](O)C[C@@]21C | 4.44%
